The target in test [1] is Aldehyde dehydrogenase, mitochondrial (Homo sapiens) (UniProt P05091). As to the kind of experiment: qHTS for Inhibitors of the Aldehyde Dehydrogenase Family (ALDH2) Primary screen (AID 2061308). Note: nearly all actives have a fitted effect of over 55% in size.
Test [2] concerns the target Retinaldehyde dehydrogenase 3 (Homo sapiens) (UniProt P47895). As to the kind of experiment: qHTS for Inhibitors of the Aldehyde Dehydrogenase Family (ALDH1A3) Primary screen (AID 2061315). For orientation: qHTS replaces the single test concentration by a dilution series.

Among the data in PubChem BioAssay (NCATS) are Potency values, retold here.

Each structure is given as a SMILES string. Records with an inconclusive call do not appear. A call without a number means that no potency is given here. Calls of active or inactive are those of the source. Calls come from the whole dose curve; as a rule, active = well fitted curve in the direction sought with a large enough effect; inconclusive = small, poorly fitted or top-dose-only effect, or another doubt; inactive = no such curve, though single readings can be large; an effect the other way counts as inactive or inconclusive.

Turning to `Cc1ccc(-c2csc(N3CCC(C(N)=O)CC3)n2)cc1`, the Potency entry in test [1] and in test [2] was “inactive” each time.
On to `COc1ccc(OC)c(C2=Nn3c(nnc3-c3ccccc3C)SC2)c1`, for which the Potency entry in test [1] and in test [2] was “inactive” each time.
Turning to `OCc1ccnc(NC(=S)N2CCN(c3cccc(C(F)(F)F)c3)CC2)c1`, the Potency result in test [1] and in test [2] was “inactive” throughout.
Regarding `Nc1ccc(-c2ccc(NC(=O)c3cccs3)cn2)cc1`, the Potency result in test [1] and in test [2] was “inactive” throughout.
For the compound `O=C(NC(c1ccco1)c1cc(Cl)c2cccnc2c1O)c1ccsc1` (stereo unspecified), the Potency entry in test [1] and in test [2] was “inactive” each time.
As to `O=C(O)CCCCCNC(=O)CSc1nnc(-c2ccc([S+](=O)([O-])N3CCCC3)cc2)n1-c1ccccc1`, the Potency result in test [1] and in test [2] was “inactive” in each case.
In the case of `O=S(=O)(NCC1CN(S(=O)(=O)c2c(F)cccc2F)C1)c1ccc2c(c1)OCCO2`, the Potency entry in test [1] and in test [2] was “inactive” each time.
Take `Fc1cc(Nc2nc(-c3ccncc3)nc3ccccc23)ccc1-c1cccnc1`: the Potency result in test [1] and in test [2] was “inactive” throughout.
Turning to `O=C(O)c1ccc(O)c2ncc(N3CCCC3)cc12`, the Potency entry in test [1] and in test [2] was “inactive” each time.
In the case of `CCCn1c(C)nc2c(N(C)CCN(C)C)nc(C)nc21`, the Potency entry in test [1] and in test [2] was “inactive” throughout.
With `Cc1ccc(NC(=O)CN2C(=O)N/C(=C\c3cccn3-c3ccc([S+](N)(=O)[O-])cc3)C2=O)cc1`, the Potency entry in test [1] and in test [2] was “inactive” each time.
As for `Cc1csc(CNc2ncnc3ccc(-c4ccccc4Cl)cc23)c1`, the Potency result in test [1] and in test [2] was “inactive” in each case.
Consider `CCOc1ccc(CCNC(=O)c2cc3sccc3[nH]2)cc1OCC`, for which the Potency entry in test [1] and in test [2] was “inactive” throughout.
For the compound `CCN1CCN(Cc2ccc(C(=O)Nc3ccc(C)c(Oc4ccc5c(c4)CC(=O)N5)c3)cc2C(F)(F)F)CC1`, the Potency result in test [1] and in test [2] was “inactive” each time.
For `O=C(Nc1ccc(-c2nc3ccccc3[nH]2)cc1)c1ccc2c(c1)OCCO2`, the Potency entry in test [1] and in test [2] was “inactive” each time.
Consider `Cc1cccc(-c2ccc3ncnc(NCc4cc(C)cs4)c3c2)c1`, for which the Potency entry in test [1] and in test [2] was “inactive” in each case.
Turning to `O=c1c2ccccc2nc2sc(Nc3cccc(N4CCN5CCCCC5C4)c3)nn12` (stereo unspecified), the Potency entry in test [1] and in test [2] was “inactive” in each case.
With `COC(=O)c1ccc(O)c2ncccc12`, the Potency result in test [1] and in test [2] was “inactive” in each case.
`O=C(Nc1ccc(O)c2ncccc12)c1ccccc1F`: the Potency entry in test [1] and in test [2] was “inactive” throughout.
Take `COc1cc(Cl)c(C)cc1NC(=O)C(OC(=O)CNC(=O)c1ccccc1)c1ccccc1` (stereo unspecified): the Potency entry in test [1] and in test [2] was “inactive” throughout.
For `Cc1cc(N[S+](=O)([O-])c2ccc(NC(=O)Cc3ccc(Cl)c([N+](=O)[O-])c3)cc2)no1`, the Potency entry in test [1] and in test [2] was “inactive” each time.
With `N#Cc1ccc(C(=O)NCC(=O)OC(C(=O)Nc2cc(C(F)(F)F)ccc2Cl)c2ccccc2)cc1` (stereo unspecified), the Potency entry in test [1] and in test [2] was “inactive” each time.
As to `CCOc1ccc(CCNC(=O)c2cccs2)cc1OCC`, the Potency entry in test [1] and in test [2] was “inactive” each time.
Regarding `COc1ccccc1/C=C/C(=O)NCCc1nc2ccccc2n1CCOc1ccc(C)cc1`, the Potency entry in test [1] and in test [2] was “inactive” each time.
`CS(=O)(=O)/C=C/c1nc(Nc2cc(F)cc(F)c2)c2ncn(CC(F)F)c2n1`: the Potency entry in test [1] and in test [2] was “inactive” throughout.
As to `CCC12CCCN3CCc4c(n(c5ccccc45)C(O)C1)C32` (stereo unspecified), the Potency result in test [1] and in test [2] was “inactive” throughout.
Turning to `O=C(Nc1ccc(-n2ccnc2)c(F)c1)Nc1nnc(-c2ccncc2)s1`, the Potency result in test [1] and in test [2] was “inactive” throughout.
On to `Cc1ccc(NC(=O)CN2C(=O)N/C(=C\c3cccn3-c3ccc(C(=O)NOCc4ccccc4)cc3)C2=O)cc1`, for which the Potency entry in test [1] and in test [2] was “inactive” each time.
As for `Nc1ccc(-c2nnc(NC(=O)Nc3ccc(Cl)c(Cl)c3)s2)cc1`, the Potency entry in test [1] and in test [2] was “inactive” each time.
Regarding `O=c1c2ccccc2nc2sc(Nc3ccc4c(c3)CNC4)nn12`, the Potency result in test [1] and in test [2] was “inactive” each time.
As for `O=S(=O)(c1ccsc1)N1CCN(c2nc(-c3cccs3)nc3ccccc23)CC1`, the Potency entry in test [1] and in test [2] was “inactive” in each case.
As for `Cc1ccc(S(=O)(=O)Nc2cnccc2C(=O)Nc2cccc3ccccc23)cc1`, the Potency result in test [1] and in test [2] was “inactive” in each case.
For the compound `N#Cc1nc(-c2cccc3ccccc23)oc1NC1COC1`, the Potency entry in test [1] and in test [2] was “inactive” throughout.
As to `Cc1cnc(-c2ccccc2C(C)C)nc1NCc1ccc(C2CCCNC2)cc1` (stereo unspecified), the Potency result in test [1] and in test [2] was “inactive” throughout.
As for `Oc1cccc2cc(-c3ccncc3)cnc12`, the Potency entry in test [1] and in test [2] was “inactive” throughout.
As for `Cc1ccc(OCCn2c(CCNC(=O)/C=C/c3cccc(Br)c3)nc3ccccc32)cc1`, the Potency result in test [1] and in test [2] was “inactive” each time.
Turning to `Cc1cc(NS(=O)(=O)c2ccc3c(c2)CCC(=O)N3)ccc1F`, the Potency result in test [1] and in test [2] was “inactive” in each case.
Take `Cc1ccc(S(=O)(=O)Nc2ccccc2C(=O)Nc2nccs2)cc1`: the Potency result in test [1] and in test [2] was “inactive” each time.
Turning to `CC(=O)Nc1sc2c(c1-c1ncco1)CCNC2`, the Potency entry in test [1] and in test [2] was “inactive” each time.
Regarding `CCCn1c(C)nc2c(NCC(C)(C)CN(C)C)nc(C)nc21`, the Potency entry in test [1] and in test [2] was “inactive” each time.
In the case of `O=C(O)c1ccc(O)c2ncc(N3CCC(N4CCOCC4)C3)cc12` (stereo unspecified), the Potency result in test [1] and in test [2] was “inactive” throughout.
In the case of `O=C(Nc1ncc(Cc2ccccc2)s1)c1ccc(-c2cccc([N+](=O)[O-])c2)o1`, the Potency entry in test [1] and in test [2] was “inactive” each time.
As for `O=C(Nc1nc(-c2ccccc2)cs1)c1ccccc1S(=O)(=O)Nc1nccs1`, the Potency result in test [1] and in test [2] was “inactive” each time.
